# About 1,400 (4.5%) of roughly 31,000 sequences were called active. This is one part of a sample in which actives are shown more often than they occur. A number with no mark means an inactive call.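 The calls were made as follows: active = median seed-adjusted z-score above 1 or below -1; inactive = the rest.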
# Experiment: Novel Modifiers of Survival Motor Neuron (SMN) Protein: Gene Identification via Genome-wide siRNA Screen;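 also: luminescence tracks full-length SMN protein made from the SMN2 reporter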
# Details: HEK293T SMN2-luciferase reporter, siRNA knockdown, 72 h; actives lie on both sides
# Method in brief: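 HEK293T cells stably carrying an SMN2 promoter/splicing cassette–luciferase reporter were reverse-transfected with 1 pmol siRNA per well (druggable-genome library, 3 siRNAs per gene) and grown 72 h at 37 °C. Luminescence, normalized to negative-control siRNA and log10-transformed, was scored as MAD.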
row,Sequence,median seed-adjusted z-score
1,AGAAUACGAUGACCACCAATT against RING1,0.685
2,GUGCCACCGGAGCUAGUAATT against KCNK4,-0.446
3,CGUCAGUGCUUCGCAUACATT against ZBTB45,0
4,CUGCGGACCCAAUACAUGATT against ARID3A,-1.11 (active)
5,CGGAAGGACAGACAAGUAATT against SIGLEC9,0
6,GAAGCGACUGUUUUAGAAATT against EIF4E3,0
7,CGCGCAACAUCGUCAAGUATT against LPHN1,-1.03 (active)
8,CAGAGUCUUUCAUUCGAAUTT against SPATA5,-1.04 (active)
9,GUACAAGAGAUAAUGCAAATT against TFPI,-0.0076
10,GCUGUGCGUUCUUCACAAATT against RAB17,0.473
11,GAACUGCACCAAAGAAACATT against AKTIP,-0.194
12,CACCUACUGUGAUGACAGATT against EPAS1,-0.166
13,AGACCUACACGGUACGCGUTT against THAP11,-1.36 (active)
14,CCGCGAUCAUAGACCUAGATT against FOXO4,-0.0576
15,CAUCAGGAAUGGAAUUACATT against SKIL,-0.868
16,CAAAUACAGUGAGGACAUUTT against GPR83,0.105
17,GCCCAGUUGCUUAACGAAUTT against ACVR2A,-0.22
18,GGAGGGAUAUGUUCCACGUTT against TP53BP2,0.157
19,CGAUGGAGAUCAACGUGAATT against UBE2E2,-1.77 (active)
20,CAGUGAAGAUAAAAUUCAATT against CRIP3,1.7 (active)
21,GCAAGGUCGUCAACCGCAATT against SAPS1,1.16 (active)
22,CCACAUCUCUACUCGUGAATT against ULK4,0.0834
23,CGUCAAAAGAGCCCAUAAATT against ENPP5,-0.0499

row,Sequence,median seed-adjusted z-score
1,GCAUUUCGCUGUACAAGUUTT against IPO4,-0.0188
2,CACUUAUACUAAGCACCAATT against CCNB1,0.163
3,GUACAGGCCCUACAUCAUUTT against LRP5,-1 (active)
4,GGGAGGUAGUAAUCCUACATT against PPP1R12B,0.416
5,GGAUGAGAAAGUCGUGAAATT against TSHZ2,-0.361
6,GCACAGUAGUCACCAAUGATT against FUCA2,0.562
7,GAGAAAAAGCGGAUCAAGATT against GRK6,-0.862
8,GAAGAUUGGUGAUCUAGGATT against WNK3,-0.466
9,GCUCCUGGAGUUAAGCUUATT against SPINK2,-0.431
10,GGAAUGUGCUGGUCGGAGATT against TIE1,0.0629
11,GAGCAGGUGUUAUUAUGGATT against CLCN3,-0.0801
12,CCAGCAGCAUGGAAGUUGUTT against HSD3B7,-0.0819
13,CAUUGAGACCUAUCUGCUATT against MYH11,0
14,GGAUGAAAAAUACCGGUGUTT against UGT8,0
15,GCGGAACACGAAGAAGUAATT against TMPRSS11E,0.0512
16,GGCCGGUGUUUGACGACAATT against STK32C,-0.311
17,ACGGUUCGCUGAAAAAGAATT against PITX3,0
18,ACCGCUUCAUGUCUGCGUATT against SF3A2,-1.7 (active)
19,GCAUUACCGCGAUGAAUUATT against DNAI1,-0.783
20,GCCUCUCAGAGAACUACGATT against LRRC33,-0.194
21,GGAUAAUCGACACUCUGGATT against MATN3,0.0972
22,CAAGCUUGUUAACAUCAAATT against NPVF,0.588
23,GUGUCAGAGUUUAUAUCAATT against PDE4D,0

row,Sequence,median seed-adjusted z-score
1,CCAUCCUGGAAAUACCCUATT against SERPINA12,-0.382
2,ACGCAACCCUCAACAGCUCTT against UTS2R,0.0819
3,GGAAGGAUCAAACUACAAATT against AATF,0.182
4,GCAUGAGGUUCACCACCAATT against FIBCD1,-0.0249
5,CAAAGUGGAUUCAAAGAUUTT against PRKCH,0.761
6,CACCCACCUCAGAUUGAUATT against MBTPS2,-0.324
7,AGAUGAAACUUCUACUGAATT against POLR2H,-2.74 (active)
8,GGCCCAAGCUUCAACAGCATT against DNASE2,-1.23 (active)
9,CCGUCAAAGUGAUCAACAATT against IKZF3,0.0181
10,GCACUUACGAUGACCGGCATT against TNFAIP1,0.0766
11,GGACUUGCUGGAAAGCACATT against NCALD,0
12,GACCCAAAGCGGCAGCAAATT against KLRC2,-0.472
13,GCAGGAUUGUGAUCCACCATT against PCGF3,0.876
14,GGGUCAUCUAUAUCCGCAATT against GPR132,0
15,GGAGUAACUGAGAUAGAAATT against AGPAT3,0
16,GACGCGGUAUGUAGACAUATT against NAT8B,0.206
17,GAGAAAUGCUUGGAGUCCATT against FKBPL,-1.11 (active)
18,CUACCAAUAUGAUAGGUUATT against DDX17,0.231
19,GCUACGAGUUUACUAUCUUTT against TNIK,0.154
20,GGGAGAUUCUCCAACUAAATT against SR140,1.16 (active)
21,GCUUCUAUAUUCAUGCUAATT against DDX6,1.12 (active)
22,GGAGACUUACUACCUAUAATT against PARD6B,0.315
23,GGGUCAUCCGAGAAAAGAATT against ADAMTS17,0.257

# Reference: PubChem BioAssay AID1347426 (Functional Genomics Laboratory (NCATS/FGL), 2020)
